8 compounds from ChEMBL document CHEMBL3988442, “University of Dundee, Small-Polar-MMV Screening Library” (2021) can be followed below.

Holding throughout (parameters): scale not given: direction of the effect not stated beside the values
The target in assay [1] is Protein translocase subunit SecA (Escherichia coli (strain K12)) (UniProt P10408). The assay can be described thus: Assay to Identify E. coli SecA ATPase Inhibitors. The assay is classed as functional. To be noted: 30 µM.
For assay [2], the target named is T1, Ubiquitin-activating enzyme e1, putative (Leishmania donovani (strain BPK282A1)) (UniProt E9BSI1).
T1 sequence (whole entry): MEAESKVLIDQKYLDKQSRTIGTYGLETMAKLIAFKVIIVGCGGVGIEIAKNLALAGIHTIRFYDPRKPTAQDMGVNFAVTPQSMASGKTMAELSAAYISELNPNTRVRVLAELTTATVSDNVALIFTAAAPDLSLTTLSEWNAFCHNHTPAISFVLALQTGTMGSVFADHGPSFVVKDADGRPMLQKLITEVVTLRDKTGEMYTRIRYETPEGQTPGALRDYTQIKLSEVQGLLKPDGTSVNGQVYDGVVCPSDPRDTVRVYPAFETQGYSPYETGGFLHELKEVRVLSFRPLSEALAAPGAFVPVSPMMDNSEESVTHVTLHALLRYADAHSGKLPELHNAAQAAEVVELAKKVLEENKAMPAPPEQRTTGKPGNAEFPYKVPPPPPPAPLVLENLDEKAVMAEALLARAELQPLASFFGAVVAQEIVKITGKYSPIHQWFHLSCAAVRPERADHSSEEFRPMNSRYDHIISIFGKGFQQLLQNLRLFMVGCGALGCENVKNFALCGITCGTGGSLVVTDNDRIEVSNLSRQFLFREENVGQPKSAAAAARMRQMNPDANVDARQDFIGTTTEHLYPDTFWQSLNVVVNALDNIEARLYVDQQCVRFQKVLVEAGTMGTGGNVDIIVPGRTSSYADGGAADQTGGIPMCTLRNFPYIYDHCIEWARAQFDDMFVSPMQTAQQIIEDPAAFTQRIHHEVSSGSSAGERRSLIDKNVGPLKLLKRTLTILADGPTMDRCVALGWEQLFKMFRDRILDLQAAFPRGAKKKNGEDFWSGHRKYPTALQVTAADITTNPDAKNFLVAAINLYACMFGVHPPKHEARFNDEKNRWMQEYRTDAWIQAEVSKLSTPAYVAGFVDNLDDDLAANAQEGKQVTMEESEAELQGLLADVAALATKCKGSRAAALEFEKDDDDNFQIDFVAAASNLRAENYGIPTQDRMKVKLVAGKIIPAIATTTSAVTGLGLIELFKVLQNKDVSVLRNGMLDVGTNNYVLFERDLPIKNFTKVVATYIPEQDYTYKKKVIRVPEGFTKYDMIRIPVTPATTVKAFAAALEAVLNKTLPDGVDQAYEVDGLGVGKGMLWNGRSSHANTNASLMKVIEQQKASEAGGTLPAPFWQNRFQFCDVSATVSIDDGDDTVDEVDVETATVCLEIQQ
The assay is described as follows: Leishmania donovani Ubiquitin Activating Enzyme (LdE1). To be noted: 30 µM. The assay is classed as functional.

Assay [3] addresses AMP-activated protein kinase, AMPK (Homo sapiens) (UniProt P54646+O43741+P54619+Q9UGJ0+Q9Y478+Q13131+Q9UGI9). The assay can be described thus: AMP-dependent Kinase enzyme assay. An in vitro enzyme assay that detects ADP turnover that is directly proportional to AMPK activity. This uses naive AMPK that is activated during the assay with MK-8722. The conditions noted are these: 30 µM. The assay is classed as functional.

The target of assay [4] is Sialic acid-binding Ig-like lectin 9 (Homo sapiens) (UniProt Q9Y336). The assay can be described thus: Hs-Siglec9 ALPHAscreen SOP 20170721. The conditions noted are these: 10 µM.
In assay [5] the test system is Trypanosoma cruzi. The assay can be described thus: Trypanosoma cruzi phosphomannomutase and mannose-1-phosphate guanylyltransferase assay. The assay is classed as functional. To be noted: 10 µM.
Assay [6] concerns the target T2, Arginase-2, mitochondrial (Homo sapiens) (UniProt P78540).
T2 sequence (whole entry): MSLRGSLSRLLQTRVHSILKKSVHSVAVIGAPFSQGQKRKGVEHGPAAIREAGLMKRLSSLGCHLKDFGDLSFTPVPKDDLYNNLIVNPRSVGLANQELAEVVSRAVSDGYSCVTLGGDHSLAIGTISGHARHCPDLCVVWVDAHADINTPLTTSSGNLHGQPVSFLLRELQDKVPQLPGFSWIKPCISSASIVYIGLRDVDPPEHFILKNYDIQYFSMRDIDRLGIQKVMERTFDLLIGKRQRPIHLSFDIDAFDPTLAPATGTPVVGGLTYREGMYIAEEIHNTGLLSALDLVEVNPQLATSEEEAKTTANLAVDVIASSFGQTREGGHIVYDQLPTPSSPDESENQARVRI
The assay is described as follows: in vitro enzyme assay to detect the production of urea directly proportional to the activity of Arginase II. Also: in the data most compounds retested in dose-response had high values. The assay is classed as functional. To be noted: 33.3 µM.

For assay [7], the target named is T3, Proteasome subunit beta (Trypanosoma cruzi) (UniProt O96673).
T3 sequence (whole entry): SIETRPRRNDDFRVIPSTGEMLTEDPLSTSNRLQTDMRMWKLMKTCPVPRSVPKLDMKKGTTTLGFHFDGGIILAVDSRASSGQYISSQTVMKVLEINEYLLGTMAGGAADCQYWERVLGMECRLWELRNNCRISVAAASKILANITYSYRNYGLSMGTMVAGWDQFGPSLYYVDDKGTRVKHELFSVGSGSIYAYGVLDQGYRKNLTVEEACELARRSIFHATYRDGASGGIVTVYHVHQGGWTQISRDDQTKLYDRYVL
The assay is described as follows: Trypanosoma cruzi proteasome chymotrypsin-like activity (TcProtChymo) assay. Also: in the data most compounds retested in dose-response had high values. The assay is classed as functional. To be noted: 9.37 µM.

The species entered for assay [8] is Homo sapiens. The assay can be described thus: To identify inhibition of the IFN signalling (Jak-Stat) pathway via expression of an eGFP reporter gene under the control of an IFN-stimulated response element (ISRE) containing MxA promoter. The assay is classed as functional. The conditions noted are these: 30 µM.
Assay [9] has as its target T4, Tyrosyl-tRNA synthetase, putative (Trypanosoma cruzi (strain CL Brener)) (UniProt Q4DSP6).
T4 sequence (whole entry): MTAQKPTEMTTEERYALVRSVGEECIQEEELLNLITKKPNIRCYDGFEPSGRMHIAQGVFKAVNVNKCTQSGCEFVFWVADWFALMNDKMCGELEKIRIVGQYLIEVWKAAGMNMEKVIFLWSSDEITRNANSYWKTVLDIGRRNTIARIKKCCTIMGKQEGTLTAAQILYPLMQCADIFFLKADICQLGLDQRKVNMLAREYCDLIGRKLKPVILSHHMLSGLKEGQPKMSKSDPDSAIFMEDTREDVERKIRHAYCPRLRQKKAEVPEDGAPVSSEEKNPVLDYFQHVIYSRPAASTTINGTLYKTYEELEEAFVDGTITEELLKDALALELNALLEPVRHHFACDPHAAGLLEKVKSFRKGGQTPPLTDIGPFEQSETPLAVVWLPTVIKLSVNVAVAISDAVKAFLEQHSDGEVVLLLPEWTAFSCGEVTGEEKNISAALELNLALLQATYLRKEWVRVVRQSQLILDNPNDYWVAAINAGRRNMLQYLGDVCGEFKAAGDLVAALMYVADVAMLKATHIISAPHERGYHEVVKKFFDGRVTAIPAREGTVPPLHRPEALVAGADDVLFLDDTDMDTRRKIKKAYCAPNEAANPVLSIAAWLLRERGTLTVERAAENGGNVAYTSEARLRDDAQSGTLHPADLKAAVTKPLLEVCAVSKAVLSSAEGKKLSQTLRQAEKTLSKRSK
The assay is described as follows: Trypanosoma cruzi tyrosyl tRNA synthetase (TcYRS) _High Tyrosine SOP. Also: in the data most compounds retested in dose-response had high values. The assay is classed as functional. To be noted: 30 µM.

Assay [10] has as its target T4, Tyrosyl-tRNA synthetase, putative (Trypanosoma cruzi (strain CL Brener)). The assay is described as follows: Trypanosoma cruzi tyrosyl tRNA synthetase (TcYRS) SOP. To be noted: 30 µM. The assay is classed as functional.
The target in assay [11] is Chromo domain-containing protein 1 (Saccharomyces cerevisiae (strain ATCC 204508 / S288c) (Baker's yeast)) (UniProt P32657). The assay is described as follows: ScCHD-1 Enzyme Inhibition Assay. Also: in the data most compounds retested in dose-response had high values. The conditions noted are these: 30 µM. The assay is classed as functional.

For some of these results: Potency and affinity values are given separately.

Chain of Chromo domain-containing protein 1 (Saccharomyces cerevisiae (strain ATCC 204508 / S288c) (Baker's yeast)) (P32657 whole entry, the tested form may be a part): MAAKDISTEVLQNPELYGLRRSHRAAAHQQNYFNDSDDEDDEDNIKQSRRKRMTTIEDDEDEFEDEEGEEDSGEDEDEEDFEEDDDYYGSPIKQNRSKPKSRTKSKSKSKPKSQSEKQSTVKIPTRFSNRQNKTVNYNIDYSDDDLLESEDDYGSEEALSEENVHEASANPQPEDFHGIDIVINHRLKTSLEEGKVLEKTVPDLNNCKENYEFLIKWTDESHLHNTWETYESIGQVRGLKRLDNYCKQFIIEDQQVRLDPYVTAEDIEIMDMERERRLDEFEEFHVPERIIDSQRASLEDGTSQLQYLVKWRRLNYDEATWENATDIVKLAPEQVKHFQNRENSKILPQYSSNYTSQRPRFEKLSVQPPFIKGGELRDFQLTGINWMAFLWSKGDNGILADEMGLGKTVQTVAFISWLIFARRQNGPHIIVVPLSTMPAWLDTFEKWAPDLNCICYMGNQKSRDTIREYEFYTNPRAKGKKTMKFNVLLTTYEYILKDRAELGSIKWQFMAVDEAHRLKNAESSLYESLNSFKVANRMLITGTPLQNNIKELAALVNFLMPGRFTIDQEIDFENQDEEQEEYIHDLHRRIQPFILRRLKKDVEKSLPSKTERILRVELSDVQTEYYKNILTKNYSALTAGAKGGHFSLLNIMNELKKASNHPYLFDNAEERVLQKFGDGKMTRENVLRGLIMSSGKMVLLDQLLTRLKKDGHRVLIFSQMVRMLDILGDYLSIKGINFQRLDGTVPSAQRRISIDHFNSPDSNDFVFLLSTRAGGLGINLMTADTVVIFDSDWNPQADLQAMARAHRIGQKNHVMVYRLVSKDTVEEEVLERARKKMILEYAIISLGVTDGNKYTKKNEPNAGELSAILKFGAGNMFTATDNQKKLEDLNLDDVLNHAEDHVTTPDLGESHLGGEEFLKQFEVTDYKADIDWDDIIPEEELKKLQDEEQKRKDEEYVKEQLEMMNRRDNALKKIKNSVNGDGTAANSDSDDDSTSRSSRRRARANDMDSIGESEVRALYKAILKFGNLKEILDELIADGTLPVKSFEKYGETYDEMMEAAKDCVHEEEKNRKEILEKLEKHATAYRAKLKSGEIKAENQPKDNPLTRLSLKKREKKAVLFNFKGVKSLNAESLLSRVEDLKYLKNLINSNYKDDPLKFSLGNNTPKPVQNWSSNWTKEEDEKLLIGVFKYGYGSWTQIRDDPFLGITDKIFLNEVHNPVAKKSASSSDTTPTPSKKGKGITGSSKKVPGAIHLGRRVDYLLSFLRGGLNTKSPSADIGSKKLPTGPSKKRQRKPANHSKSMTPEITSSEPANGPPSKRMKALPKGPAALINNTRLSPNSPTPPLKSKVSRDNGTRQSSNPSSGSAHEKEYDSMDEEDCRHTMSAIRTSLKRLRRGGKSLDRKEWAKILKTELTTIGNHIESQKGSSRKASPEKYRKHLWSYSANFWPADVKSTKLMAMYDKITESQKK
Chain of Sialic acid-binding Ig-like lectin 9 (Homo sapiens) (Q9Y336 whole entry): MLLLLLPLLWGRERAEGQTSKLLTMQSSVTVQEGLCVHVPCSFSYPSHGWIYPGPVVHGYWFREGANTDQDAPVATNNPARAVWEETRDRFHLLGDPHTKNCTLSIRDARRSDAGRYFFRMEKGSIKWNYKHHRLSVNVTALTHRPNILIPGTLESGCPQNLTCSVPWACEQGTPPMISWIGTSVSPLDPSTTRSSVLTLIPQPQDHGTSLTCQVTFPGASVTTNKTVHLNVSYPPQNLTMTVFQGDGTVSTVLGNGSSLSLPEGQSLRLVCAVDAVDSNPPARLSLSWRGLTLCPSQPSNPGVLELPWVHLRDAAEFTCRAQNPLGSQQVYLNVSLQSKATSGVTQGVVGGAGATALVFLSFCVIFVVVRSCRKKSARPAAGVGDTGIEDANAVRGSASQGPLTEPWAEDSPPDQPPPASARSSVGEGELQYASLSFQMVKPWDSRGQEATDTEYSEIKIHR
Chain of Protein translocase subunit SecA (Escherichia coli (strain K12)) (P10408 whole entry): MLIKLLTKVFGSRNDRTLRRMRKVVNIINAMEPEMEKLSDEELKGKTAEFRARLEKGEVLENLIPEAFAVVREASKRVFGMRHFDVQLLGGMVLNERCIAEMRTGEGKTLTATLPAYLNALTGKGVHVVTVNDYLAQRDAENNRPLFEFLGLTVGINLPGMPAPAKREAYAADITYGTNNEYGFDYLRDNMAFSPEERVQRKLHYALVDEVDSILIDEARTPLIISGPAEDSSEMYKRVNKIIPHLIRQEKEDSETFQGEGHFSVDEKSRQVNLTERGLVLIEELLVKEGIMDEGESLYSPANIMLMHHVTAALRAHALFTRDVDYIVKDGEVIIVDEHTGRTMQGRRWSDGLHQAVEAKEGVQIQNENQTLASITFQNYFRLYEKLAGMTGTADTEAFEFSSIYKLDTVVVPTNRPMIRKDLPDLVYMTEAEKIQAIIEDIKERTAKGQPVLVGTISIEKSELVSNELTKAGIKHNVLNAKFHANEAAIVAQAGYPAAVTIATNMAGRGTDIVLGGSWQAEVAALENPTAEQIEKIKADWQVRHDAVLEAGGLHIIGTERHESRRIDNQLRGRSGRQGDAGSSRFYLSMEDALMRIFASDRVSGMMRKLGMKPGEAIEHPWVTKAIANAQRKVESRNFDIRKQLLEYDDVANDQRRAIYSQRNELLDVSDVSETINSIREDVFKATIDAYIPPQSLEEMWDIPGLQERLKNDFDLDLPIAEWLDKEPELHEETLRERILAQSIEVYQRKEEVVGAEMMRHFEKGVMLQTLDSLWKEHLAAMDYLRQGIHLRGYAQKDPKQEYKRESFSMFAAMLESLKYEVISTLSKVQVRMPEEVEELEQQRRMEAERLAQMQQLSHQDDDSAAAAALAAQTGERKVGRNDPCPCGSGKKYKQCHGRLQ

For `CS(=O)(=O)NCCNC(=O)C1(c2cccc(Cl)c2)CC1`, the Percent Effect in assay [1] was -0.857%; in [2], 9.72%; in [3], -4.76%; in assay [4], 1.31%; in [5] it was 1.07%; in assay [6] it was 20.8%. Further, the Percent Effect is 10.9% in assay [7]; -17.9% in assay [8]; 3.16% in [9]; 7.69% in assay [10]; -4.91% in assay [11].

With `O=C(Cc1ccc2c(c1)OCCO2)NCCc1nnc2n1CCC2`, the Percent Effect in assay [1] was -2.17%; in assay [2], 24.3%; in assay [3] it was 22.3%; in [4], -3.07%; in [5], 3.87%; in assay [6] it was -7.62%. The Percent Effect in [7] was 10.8%; in [8], 2.82%; in [9], 4.43%; in [10], 18.5%; in assay [11], -9.97%.

Take `O=C(COc1coc(CN2CCCCC2)cc1=O)NCc1ccccc1`: the Percent Effect is -1.81% in assay [1]; 7.89% in [2]; 6.63% in assay [3]; 2.03% in [4]; -4.38% in [5]; -4.73% in assay [6]. Also, the Percent Effect was 18.5% in assay [7]; -0.295% in [8]; 4.25% in assay [9]; 10.4% in assay [10]; -5.41% in assay [11].

`Cc1cnn(CC2CCCN2Cc2nnc(Cc3ccccc3)o2)c1` (stereo not drawn): the Percent Effect was -4.98% in [1]; 10.8% in assay [2]; -8.22% in [3]; -3.85% in assay [4]; -9.15% in assay [5]; 6.81% in assay [6]. Also, the Percent Effect in assay [7] is 3.96%; in assay [8], 19.9%; in assay [9], 4.43%; in assay [10] it was 3.7%; in [11], -4.25%.

`O=C(NCCC1CCCO1)c1ccccc1N1CCOCC1` (stereo not drawn): the Percent Effect in assay [1] was -4.55%; in [2], 2.74%; in [3] it was -1.11%; in assay [4] it was 12.4%; in assay [5] it was 4.56%; in [6], -5.99%. The Percent Effect is 10.7% in assay [7]; 8.12% in [8]; 10.4% in [9]; 18.5% in assay [10]; -2.02% in assay [11].

For the compound `Cc1nn(C)c(N(C)C)c1CNCC(O)COc1ccccc1` (stereo not drawn), the Percent Effect was -3.8% in assay [1]; 5.48% in [2]; -12.3% in [3]; 0.598% in [4]; 4.11% in assay [5]; 2.27% in assay [6]. The Percent Effect is 17.4% in [7]; -13.8% in assay [8]; 5.38% in assay [9]; 17.5% in assay [10]; -1.71% in assay [11].

As to `N#Cc1ccccc1OCCN1CCCC1Cn1cccn1` (stereo not drawn), the Percent Effect in assay [1] was -0.713%; in assay [2] it was -5.41%; in assay [3], -5.48%; in [4], 8.98%; in [5], 5.75%; in assay [6] it was -3.61%. Further, the Percent Effect in assay [7] is -5.22%; in [8], -12.9%; in assay [9] it was 2.46%; in [10] it was 11.1%; in assay [11], -5.36%.

As to `CC(C)=CCN(C)C1CCCN(Cc2noc(C)n2)C1` (stereo not drawn), the Percent Effect is -2.36% in assay [1]; 18.9% in assay [2]; 22.7% in [3]; -3.99% in [4]; -3.06% in assay [5]; 1.29% in [6]. Besides, the Percent Effect is 9.7% in assay [7]; 15.7% in [8]; 1.98% in assay [9]; 13.4% in assay [10]; -3.38% in assay [11].
